Hit rate of the full screen: of about 340,000 compounds, about 1,000 (0.29%) were called active. Not all results are given here. Results with a measured potency or affinity are listed apart. Unmarked numbers belong to inactive results. Cut-off read from the data, not from the text of the source: inconclusive = inhibition above about 27% without an active follow-up result; inactive = below that.
Assay: H1N1 influenza NS1A inhibitors, functional cell based assay (AID 504329)
Conditions: percent inhibition, at 12.5 µM, hits give high values

Compound	inhibition
COCCNC(=S)Nc1ccc2nc(N3CCN(C)CC3)cc(C)c2c1	8.16%
O=C(CNS(=O)(=O)c1ccccc1)Nc1ccccc1Br	-10.4%
Cc1c(NC(=S)N/N=C/c2ccc(Br)cc2)c(=O)n(-c2ccccc2)n1C	0.4%
Cc1c(NC(=S)N/N=C/c2ccc(O)cc2)c(=O)n(-c2ccccc2)n1C	-9.33%
Cc1c(NC(=S)N/N=C/C=C/c2ccc([N+](=O)[O-])cc2)c(=O)n(-c2ccccc2)n1C	1.25%
Cc1c(NC(=S)N/N=C/c2cc([N+](=O)[O-])ccc2O)c(=O)n(-c2ccccc2)n1C	2.17%
CCCOc1ccc(/C=N/NC(=O)CSCc2ccc([N+](=O)[O-])cc2)cc1OCC	-9.68%
CC(C)CN(C(=O)C1CCCO1)C1CCS(=O)(=O)C1 (stereo not given)	-6.34%
O=C(Oc1coc(CSc2ncccn2)cc1=O)c1cccs1	-4.51%
COC(=O)C1=C(CSc2nccn2C)NC(=O)NC1c1cc(C)ccc1C (stereo not given)	1.93%
Cc1c(OC(C)C(=O)NCc2ccccn2)ccc2c3c(c(=O)oc12)CCCC3 (stereo not given)	-4.86%
C=CCOc1ccc(/C=N/NC(=O)CC(=O)NC2CCCCC2)cc1	6.03%
CC1(C(=O)Nc2nc3ccc(S(C)(=O)=O)cc3s2)CC1(Cl)Cl (stereo not given)	5.4%
O=C(O)c1ccc(N=N/C(=N\Nc2ccc(C(=O)O)cc2)c2ccccc2)cc1	15.3%
O=C(O)c1cccc(NN=C2c3ccccc3-c3ccccc32)c1	10.1%
CC(=O)c1cccc(NC(=O)CN2C(=O)NC(C)(c3ccc4c(c3)OCCCO4)C2=O)c1 (stereo not given)	2.48%
COc1ccccc1CNC(=O)Cn1cc([N+](=O)[O-])ccc1=O	-14%
Cc1cccnc1Nc1nc(-c2ccc(O)cc2)cs1	5.7%
Cc1cccc(Nc2nc(-c3cccs3)cs2)n1	8.74%
Cc1cccnc1Nc1nc(-c2ccccc2)cs1	-4.02%
c1ccc(Nc2nc(-c3ccccn3)cs2)cc1	8.8%
CCCc1nnc(NC(=O)CCC(=O)N2CCN(CCOC(c3ccccc3)c3ccccc3)CC2)s1	0.42%
O=CNCC(=O)NC1CCCCCC1	-2.65%

Compound	inhibition
Cc1ccc(OCC(=O)N/N=C/c2cccnc2)cc1C	-11%
O=C1NC(=O)C(CC(=O)N(c2ccccc2)C2(C(=O)NC3CCCC3)CCCCC2)N1 (stereo not given)	-0.63%
CC(Oc1ccc(Cl)cc1Cl)C(=O)Nc1ccc(N2CCN(C)CC2)cc1 (stereo not given)	9.83%
Cc1ccc(S(=O)(=O)CC(=O)N2CCN(c3ccccc3F)CC2)cc1	2.84%
CCOC(=O)N1CCN(C2=C(NS(=O)(=O)c3ccc(NC(C)=O)cc3)C(=O)c3ccccc3C2=O)CC1	12.4%
Cc1ccc(S(=O)(=O)NCC(=O)N2CCN(c3ccccc3F)CC2)cc1	11.9%
CCN1CCN(C2=C(NS(=O)(=O)c3ccccc3)C(=O)c3ccccc3C2=O)CC1	-3.88%
CCOC(=O)N1CCN(C2=C(NS(=O)(=O)c3ccccc3)C(=O)c3ccccc3C2=O)CC1	18.6%
CC(=O)Nc1ccc(S(=O)(=O)NC2=C(N3CCN(Cc4ccccc4)CC3)C(=O)c3ccccc3C2=O)cc1	12.6%
Cc1ccc(S(=O)(=O)Nc2nc3ccccc3nc2N2CCN(c3ccccc3F)CC2)cc1	-0.57%
CCN1CCN(C2=C(NS(=O)(=O)c3ccc(C)cc3)C(=O)c3ccccc3C2=O)CC1	10.6%
CC(C)(C)NC(=O)C12CC3CC(CC(Cl)(C3)C1)C2	1.34%
O=C(COC(=O)c1ccc(Br)c(S(=O)(=O)N2CCOCC2)c1)NC1CC1	-5.17%
CCOC(=O)c1cc(S(=O)(=O)NC2CCC(C)CC2)cn1C (stereo not given)	-6.39%
CCCOc1ccc(NC(=O)C(=O)NCCCn2ccnc2)cc1	-6.26%
Cc1cccc(Oc2cnn(C(C)(C)C)c(=O)c2Cl)c1	-1.49%
CCOC(=O)N1CCN(c2cc(NCCO)c([N+](=O)[O-])c3nonc23)CC1	-0.42%
CC(=O)OCCNc1cc(Sc2nc3ccccc3[nH]2)c2nonc2c1[N+](=O)[O-]	-9.31%
CCOC(=O)N1CCN(c2ccccc2O)CC1	-11.3%
CCOC(=O)c1c(C)nc2c(c1-c1ccccc1)C(=O)c1ccccc1-2	-17.6%
O=C(O)CCCNc1cc(N2CCN(C(=O)c3ccco3)CC2)c2noc3c2c1C(=O)c1ccccc1-3	25.1%
O=C1c2ccccc2-c2c1cccc2C(=O)N1CCN(C(=O)c2ccco2)CC1	0.55%
CN1CCN(c2ccc(Cl)cc2NC(=O)CC2OC(=O)c3ccccc32)CC1 (stereo not given)	-6.08%

Compound	inhibition
CCOC(=O)c1c(C)oc2c1C(=O)c1ccccc1C2=O	15.3%
CCOC(=O)CC(=O)CSc1nc(C)nc2c1oc1ccccc12	2.82%
O=C(NCCCN1CCOCC1)C(=O)NCC1OCCCN1S(=O)(=O)c1cc(F)ccc1F (stereo not given)	-1.53%
COC(=O)c1cc(C)sc1NC(=S)N1CCN(CCc2ccccc2)CC1	4.17%
CCN1CCN(c2ccc(NC(=O)c3ccc4c(c3)OCCO4)cc2C)CC1	-4.06%
COc1cccc(CCc2nc3ccccc3c(=O)n2N)c1	-4.28%
COc1ccc(S(=O)(=O)n2nc(-c3ccc(Cl)cc3)cc2N)cc1	2.77%
CCN(CC(=O)Nc1c(F)cccc1F)C(=O)c1cc([N+](=O)[O-])ccc1N1CCOCC1	-7.79%
Cc1cc(C)nc(NS(=O)(=O)c2ccc(NC(=S)NC(=O)C3CCCC3)cc2)n1	-7.03%
COC(=O)c1ccccc1NC(=O)N1CCN(c2ccc(OC)cc2)CC1	12%
COc1cc(-c2cc(C(=O)OCC(=O)NC3CC3)c3ccccc3n2)cc(OC)c1OC	-4.4%
COc1ccc(C(=O)Nc2cnn(Cc3c(F)cccc3Cl)c2)cc1OC	-4.35%
O=C(N[C@H]1CP(=O)(Oc2ccccc2)O[C@H](COCc2ccccc2)[C@H]1O)C(Cl)(Cl)Cl (stereo not given in full)	-20.9%
CCOC(=O)c1cnc2ccc(C)cc2c1NCCN1CCOCC1	-11.3%
CCOC(=O)c1ccc2ncc(C(=O)OCC)c(Nc3ccc(N4CCOCC4)cc3)c2c1	28.6%
O=c1[nH]c(=S)[nH]cc1Oc1ccccc1	-0.47%
CC(=O)N1c2ccc(S(=O)(=O)N3CCCC(C(=O)Nc4ccc(F)cc4)C3)cc2CC1C (stereo not given)	1.22%
CC1CCN(C2CCN(S(=O)(=O)c3ccc(F)cc3)CC2)CC1	-14.4%
Cc1n[nH]c(=S)n(/N=C/c2cccs2)c1=O	-10.9%
COc1ccccc1OCC(=O)Nn1c(=S)[nH]c2ncccc2c1=O	-1.5%
Cc1nn2c(=S)[nH]nc2[nH]c1=O	5.07%
CNCC(=O)Nc1c(C)n[nH]c1C	-3.79%
COc1cc(C)ccc1OCC(=O)NC1CCCCCC1	-0.58%

Compound	inhibition
CCC(C)NC(=O)COCc1cc(-c2ccc3c(c2)OCO3)on1 (stereo not given)	-7.2%
COc1ccc(-c2sc3cc4c(cc3c2-c2ccc3c(c2)OCCO3)OCO4)cc1	-11.4%
ClCC1CSC(=NC23CC4CC(CC(C4)C2)C3)O1 (stereo not given)	-6.27%
N#CC(C#N)=c1ccc2c(c1)N1C(c3ccccc3)=CC(c3ccccc3)C3CCCCC31N=2 (stereo not given)	-4.24%
C1=CC2=NC34CCCCC3CC3=C(CCCC3)N4C2=CC1=NC1CCCCC1 (stereo not given)	4.56%
C=CCN(c1ccccc1)S(=O)(=O)c1cccc(C(=O)NCC(c2ccc(OC)cc2)N2CCCCC2)c1 (stereo not given)	3.3%
COc1ccccc1NS(=O)(=O)c1ccc(N/N=C/c2c(C)nn(-c3ccccc3)c2N2CCCC2)c([N+](=O)[O-])c1	8.44%
Cc1ccc(NC(=S)NNc2ccc([N+](=O)[O-])cc2S(=O)(=O)Nc2ccccc2C(=O)O)cc1C	26.1%
COc1cc(C=NNc2ccc(S(=O)(=O)Nc3ccccc3C(=O)O)cc2[N+](=O)[O-])ccc1O	14.4%
COc1ccc(C=NNc2ccc(S(=O)(=O)Nc3ccccc3C(=O)O)cc2[N+](=O)[O-])c(OC)c1	20.4%
CC(=O)Nc1ccc(C=NNc2ccc(S(=O)(=O)Nc3ccccc3C(=O)O)cc2[N+](=O)[O-])cc1	15.1%
CSc1ccc(C=NNc2ccc(S(=O)(=O)Nc3ccccc3C(=O)O)cc2[N+](=O)[O-])cc1	3.57%
COC(=O)Nc1ccc(S(=O)(=O)N2CCC(C(=O)N3CCCCC3C)CC2)cc1 (stereo not given)	-11.1%
COc1ccccc1NS(=O)(=O)c1cc(C(=O)NCC(C)(C)N2CCOCC2)ccc1C	-2.2%
CCOc1ccc(CN(CC)C(=O)Cc2c[nH]c3ccccc23)cc1OC	-0.83%
O=C(O)[C@H](Cc1ccccc1)N1C(=O)c2ccncc2C1=O	-6.13%
CC(=O)c1c(C)[nH]c(C(=O)OCC(=O)NCc2ccc3c(c2)OCO3)c1C	-0.39%
CCN=C1SC(CC(=O)NC(N)=O)C(=O)N1CC (stereo not given)	0.98%
NC1=NC(=O)C(CC(=O)NCc2ccccc2)S1 (stereo not given)	2.63%
O=C(O)CNC(=O)CC1S/C(=N/N=C2/NC(=O)CS2)NC1=O (stereo not given)	16.4%
NC(=O)NC(=O)CC1S/C(=N/N=C2/NC(=O)CS2)NC1=O (stereo not given)	5.04%
